The text below walks through data of ChEMBL document CHEMBL4513149, “CO-ADD screening of MMV (CH) - MMV compounds” (2021).

The structures appear in SMILES notation. Entries with a potency or affinity are not part of this list.

The subject of the assay is Cryptococcus neoformans. The settings on record: Concentration 20 uM; ASSAY_TEST Inhibition of Fungal Growth; detection method Resazurin; Absorption (OD600-OD570); plate type 384well; NBS; CORNING #3640. Background: Resazurin is reduced to fluorescent resorufin, in cell work by metabolically active cells.
For `CCc1cc(=O)n(C)c(SC(C)C(=O)Nc2ccc(F)cc2)n1` (stereo not drawn), the Inhibition (in general, the drop in the measured response relative to a control, in per cent) is listed as -9.3%.
The same measure for `COc1ccc(C2(C(=O)Nc3ccc(Br)cc3)CCCC2)cc1`: -2.31%; for `CC1CS(=O)(=O)CCN1/N=C/c1ccc([N+](=O)[O-])o1` (stereo not drawn) [NIFURTIMOX]: 5.99%; for `Cc1cc(C)n2nc(C(=O)Nc3cc(C(F)(F)F)ccc3N3CCOCC3)nc2n1`: -4.53%.
Consider `Cc1cc(Cl)ccc1NC(=O)CCc1ccc(S(=O)(=O)NCC(C)C)cc1`, for which the Inhibition is reported as -9.04%.
The same measure for `O=C(Nc1ccccc1-c1nc2c(C(=O)O)cccc2o1)c1ccccc1`: -2.58%; for `CCc1ccccc1-n1c(C)cn2c3c(=O)n(C(C(=O)OC)C(C)C)c(=O)n(C)c3nc12` (stereo not drawn): -8.91%.
The same measure for `COc1ccc(Cl)cc1NC(=O)CN(C)C(=O)c1cnn(-c2ccccc2)n1`: -5.87%.
